# Data taken from ChEMBL document CHEMBL3988442, “University of Dundee, Small-Polar-MMV Screening Library” (2021).
# Target: T1, Aspartate--tRNA(Asp/Asn) ligase (Mycobacterium tuberculosis (strain ATCC 25618 / H37Rv)) (UniProt P9WFW3); also: in the data most compounds retested in dose-response had high values
# T1 sequence (whole entry): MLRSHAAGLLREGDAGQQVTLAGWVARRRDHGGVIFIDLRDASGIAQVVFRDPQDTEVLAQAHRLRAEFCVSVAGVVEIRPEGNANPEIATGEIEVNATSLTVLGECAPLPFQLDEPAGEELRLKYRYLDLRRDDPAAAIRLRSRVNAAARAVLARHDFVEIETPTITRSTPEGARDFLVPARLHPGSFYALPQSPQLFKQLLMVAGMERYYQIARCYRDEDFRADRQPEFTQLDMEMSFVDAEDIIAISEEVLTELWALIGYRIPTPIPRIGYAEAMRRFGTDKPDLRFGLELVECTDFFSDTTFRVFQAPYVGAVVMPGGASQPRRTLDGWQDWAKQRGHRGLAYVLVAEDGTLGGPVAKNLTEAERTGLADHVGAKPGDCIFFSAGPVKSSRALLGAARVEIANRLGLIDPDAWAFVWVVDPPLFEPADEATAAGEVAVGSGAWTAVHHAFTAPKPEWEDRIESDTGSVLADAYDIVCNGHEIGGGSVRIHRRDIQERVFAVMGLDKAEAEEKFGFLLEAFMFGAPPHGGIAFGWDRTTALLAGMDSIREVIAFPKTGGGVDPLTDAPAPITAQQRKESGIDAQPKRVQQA
# Test: Assay for Asp RNA synthetase-1 from Mycobacterium tuberculosis
# Format: functional
# Set-up: scale not given: direction of the effect not stated beside the values
# Conditions: 30 µM
row,Compound,Percent Effect [%]
1,Cc1ccc(Cl)cc1N1CCC(CNC(=O)CCn2ccnc2)C1 (stereo not given),-2.41
2,Cc1cc(C)cc(NC(=O)CN2CCCC(n3cncn3)C2)c1 (stereo not given),-0.903
3,O=C(NCCn1nc2ccccn2c1=O)c1cccc2[nH]ncc12,-0.633
4,Cc1nnc(NC(=O)CN(C)CC2CCCN2c2cccnn2)s1 (stereo not given),0.577
5,COc1cc(/C=C/c2ncc(C(=O)O)s2)cc(Cl)c1O,-0.0437
6,CCc1nnc2n1CCN(C(=O)c1ccc(C(F)(F)F)nc1C)C2,1.43
7,Fc1cnc(N2CCOC3(CCN(Cc4ccsc4)CC3)C2)nc1,14.1
8,Cc1cc(C)nc(Nc2cc(C3CCCN(C)C3)nc(C)n2)n1 (stereo not given),0.64
9,COCCN1CCC2(CC1)CC(COC)N(c1ncccn1)C2 (stereo not given),0.446
10,Cn1ccc(CN2CCC(NC(=O)NC3CCCCC3)CC2)cc1=O,-0.833
11,N#CCCN(CCC#N)C(=O)CN1CCCC1Cc1cccc(F)c1 (stereo not given),5.73
12,c1coc(-c2nnc(CN3CCOC(Cn4cccn4)C3)o2)c1 (stereo not given),-4.34
13,Cn1ccc(C(=O)N2CCN(c3ncccn3)CC2)cc1=O,1.62
14,CC(C)(C)c1cn2nc(N3CCOC(Cn4cncn4)C3)sc2n1 (stereo not given),-2.01
15,CCc1nc(CN2CCCC(NCc3cc(C)no3)C2)no1 (stereo not given),3.46
16,O=C(Nc1nc2c(s1)CN(S(=O)(=O)C1CC1)CC2)c1c(F)cccc1F,-0.834
17,O=C(NCc1ccc(-n2cncn2)nc1)c1ccc2c(c1)CCO2,-1.77
18,O=C(Cc1cccs1)N1C[C@@H]2COC[C@]2(COc2cccnc2)C1,-6.32
19,c1ccc(N2CCOC3(CCCN(c4nncs4)C3)C2)nc1 (stereo not given),6.43
20,O=C(c1ccncc1)N1CCC2(CC1)CC(Oc1cccnc1)CO2 (stereo not given),4.1

row,Compound,Percent Effect [%]
1,Cc1csc(CNC(=O)NC2CCN(c3ncccn3)CC2)n1,2.39
2,O=C(NCCCO)Nc1cccc(Cl)c1F,1.48
3,CNC(=O)c1cc2c(nc1NCC(C)C)CCN(S(=O)(=O)C1CC1)CC2,-2.58
4,COCCCNC(=O)CN(C)C(=O)c1cc(C)sc1C,-2.19
5,O=C(NCc1ccoc1)NC1CCCN(c2ncccn2)C1 (stereo not given),-2.64
6,CS(=O)(=O)NC[C@]12COC[C@H]1CN(C(=O)C1CCCCC1)C2,7.93
7,COc1cc(CNC(=O)Nc2cc(C(F)(F)F)c[nH]c2=O)ccn1,-3.59
8,CC(C(=O)NCCOc1ccc2c(c1)OCO2)n1cncn1 (stereo not given),-7.68
9,Cn1cnnc1C1CCN(C(=O)CCCOc2ccccc2F)CC1,0.819
10,Cc1cc(C)n(CC2CN(Cc3nc(-c4ccco4)no3)CCO2)n1 (stereo not given),1.64
11,CC(C)Cc1noc(CN2CCN(C(=O)c3cccc(F)c3)CC2)n1,-0.41
12,COc1ncccc1CNC(=O)NCCNC(=O)c1ccco1,-10.1
13,CC(C)NC(=O)N1CCN(C(=O)N(C)C)CC2(CC(=O)N(C)C2)C1 (stereo not given),-7.76
14,CC(C)CNC(=O)c1c(-n2cnnn2)sc2c1CCC2,8.87
15,CSc1ncc(C(=O)N2C[C@H]3CC[C@@H]2CN(Cc2ccccc2)C3)cn1,1.12
16,CCN1CCC(CNC(=O)NCc2cc(-c3ccc(C)cc3)no2)C1 (stereo not given),2.27
17,O=c1[nH]c2c(c(=O)n1C1CCCCC1)CCC2Nc1ccccc1Cl (stereo not given),4.33
18,c1cc(OCc2ccc3c(c2)OCCO3)ccc1CNC1CC1,-1.05
19,CC1CN(CC(=O)Nc2cccnc2)CCN1c1nccs1 (stereo not given),0.466
20,COc1ccc(Cc2cccc(C3CCN(C)CC3)n2)cc1,-1.77

# Target: Shiga toxin 2 (Escherichia coli O157:H7) (UniProt P09385+P09386)
# Test: E. coli 0.157:H7 Shiga Toxin SOP - stx2 screening assay
# Format: functional
# Set-up: scale not given: direction of the effect not stated beside the values
# Conditions: 30 µM
row,Compound,Percent Effect [%]
1,Cc1ccc(Cl)cc1N1CCC(CNC(=O)CCn2ccnc2)C1 (stereo not given),-19.4
2,Cc1cc(C)cc(NC(=O)CN2CCCC(n3cncn3)C2)c1 (stereo not given),12.2
3,O=C(NCCn1nc2ccccn2c1=O)c1cccc2[nH]ncc12,-25.7
4,Cc1nnc(NC(=O)CN(C)CC2CCCN2c2cccnn2)s1 (stereo not given),-34.1
5,COc1cc(/C=C/c2ncc(C(=O)O)s2)cc(Cl)c1O,-52.2
6,CCc1nnc2n1CCN(C(=O)c1ccc(C(F)(F)F)nc1C)C2,-8.18
7,Fc1cnc(N2CCOC3(CCN(Cc4ccsc4)CC3)C2)nc1,-18
8,Cc1cc(C)nc(Nc2cc(C3CCCN(C)C3)nc(C)n2)n1 (stereo not given),-0.428
9,COCCN1CCC2(CC1)CC(COC)N(c1ncccn1)C2 (stereo not given),-9.07
10,Cn1ccc(CN2CCC(NC(=O)NC3CCCCC3)CC2)cc1=O,-11.2
11,N#CCCN(CCC#N)C(=O)CN1CCCC1Cc1cccc(F)c1 (stereo not given),-0.707
12,c1coc(-c2nnc(CN3CCOC(Cn4cccn4)C3)o2)c1 (stereo not given),3.23
13,Cn1ccc(C(=O)N2CCN(c3ncccn3)CC2)cc1=O,22.4
14,CC(C)(C)c1cn2nc(N3CCOC(Cn4cncn4)C3)sc2n1 (stereo not given),-8.88
15,CCc1nc(CN2CCCC(NCc3cc(C)no3)C2)no1 (stereo not given),9.82
16,O=C(Nc1nc2c(s1)CN(S(=O)(=O)C1CC1)CC2)c1c(F)cccc1F,2.22
17,O=C(NCc1ccc(-n2cncn2)nc1)c1ccc2c(c1)CCO2,12.9
18,O=C(Cc1cccs1)N1C[C@@H]2COC[C@]2(COc2cccnc2)C1,-1.18
19,c1ccc(N2CCOC3(CCCN(c4nncs4)C3)C2)nc1 (stereo not given),1.67
20,O=C(c1ccncc1)N1CCC2(CC1)CC(Oc1cccnc1)CO2 (stereo not given),12.2

row,Compound,Percent Effect [%]
1,Cc1csc(CNC(=O)NC2CCN(c3ncccn3)CC2)n1,-1.46
2,O=C(NCCCO)Nc1cccc(Cl)c1F,-9.57
3,CNC(=O)c1cc2c(nc1NCC(C)C)CCN(S(=O)(=O)C1CC1)CC2,1.28
4,COCCCNC(=O)CN(C)C(=O)c1cc(C)sc1C,10.4
5,O=C(NCc1ccoc1)NC1CCCN(c2ncccn2)C1 (stereo not given),15.2
6,CS(=O)(=O)NC[C@]12COC[C@H]1CN(C(=O)C1CCCCC1)C2,-3.53
7,COc1cc(CNC(=O)Nc2cc(C(F)(F)F)c[nH]c2=O)ccn1,25.7
8,CC(C(=O)NCCOc1ccc2c(c1)OCO2)n1cncn1 (stereo not given),-4.93
9,Cn1cnnc1C1CCN(C(=O)CCCOc2ccccc2F)CC1,-1.48
10,Cc1cc(C)n(CC2CN(Cc3nc(-c4ccco4)no3)CCO2)n1 (stereo not given),-16.4
11,CC(C)Cc1noc(CN2CCN(C(=O)c3cccc(F)c3)CC2)n1,-17.7
12,COc1ncccc1CNC(=O)NCCNC(=O)c1ccco1,-25
13,CC(C)NC(=O)N1CCN(C(=O)N(C)C)CC2(CC(=O)N(C)C2)C1 (stereo not given),-39.2
14,CC(C)CNC(=O)c1c(-n2cnnn2)sc2c1CCC2,2.02
15,CSc1ncc(C(=O)N2C[C@H]3CC[C@@H]2CN(Cc2ccccc2)C3)cn1,-17.1
16,CCN1CCC(CNC(=O)NCc2cc(-c3ccc(C)cc3)no2)C1 (stereo not given),-44.9
17,O=c1[nH]c2c(c(=O)n1C1CCCCC1)CCC2Nc1ccccc1Cl (stereo not given),-5.14
18,c1cc(OCc2ccc3c(c2)OCCO3)ccc1CNC1CC1,-54.3
19,CC1CN(CC(=O)Nc2cccnc2)CCN1c1nccs1 (stereo not given),7.04
20,COc1ccc(Cc2cccc(C3CCN(C)CC3)n2)cc1,-4.18
